Most compounds without a hit are left out; they make up all but 12% or so of the library.
BAZ2B inh: BAZ2B (human) inhibition; Q9UIF8; AlphaScreen BAZ2B-H3K14Ac peptide displacement; Potency, µM (top dose mostly 114 µM), for the others: at the highest dose activity change, negative = inhibition, hits mostly inhibitors; 4.4% of 360,000 active; AID 504333; also: % is scaled to controls: 0 for no effect and ±100 for the full control effect; nearly all actives have a fitted effect of over 60% in size
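Compounds, titrated to a top concentration of 110 uM, were incubated 30 min at room temperature with preformed BAZ2B/acetyl-K14 H3 peptide complex (50 nM each). Proximity signal was measured by AlphaScreen after 20 min with beads.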
L3MBTL1 block: inhibitors of human L3MBTL1; Q9Y468; AlphaScreen L3MBTL1–H3K9me1 peptide binding; Potency, µM (highest dose often 57.1 µM), inactives show at the top dose activity, negative = inhibition, actives largely listed as inhibitors; 0.66% of 230,000 active; AID 485360; also: % is scaled to controls: 0 for no effect and ±100 for the full control effect; nearly all actives have a fitted effect of over 60% in size
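AlphaScreen assay: L3MBTL1 (50 nM final) was preincubated 30 min at room temperature with biotinylated H3(1-15)K9me1 peptide (75 nM final), then 30 min with library compounds; streptavidin donor and nickel chelate acceptor beads (10 ug/mL final) added, 30 min dark.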
G9a inh: blocks human histone lysine methyltransferase G9a | G9a H3K9 monomethylation, AlphaScreen, 2 h | Potency, µM (top dose mostly 102 µM), inactives show top-dose activity, negative = inhibition, hits mostly inhibitors | Q96KQ7 | 8.8% of 350,000 active; also: % is scaled to controls: 0 for no effect and ±100 for the full control effect; nearly all actives have a fitted effect of over 75% in size
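Methyltransferase reactions run at room temperature for 2 h (20 nM enzyme, 500 nM biotin-H3K9 peptide, 20 uM SAM) after a 15 min compound preincubation; product detected by AlphaScreen beads and anti-H3K9me1 antibody.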
HP1b chromo inh: inhibitors of HP1-beta chromodomain binding to methylated histone tails; P83916; AID 540317; 0.56% of 390,000 active; AlphaScreen HP1-beta / biotin-H3K9me3 peptide binding; Potency, µM (doses to about 114 µM), for the others: at the highest dose activity change, negative = inhibition, hits mostly inhibitors; also: nearly all actives have a fitted effect of over 70% in size
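Compound inhibition of the preformed complex between 50 nM HP1-beta and 50 nM biotinylated H3K9me3 peptide was read by AlphaScreen. Buffer was PBS pH 7.4 with 0.01% Tween-20. Incubations ran 30 min at room temperature, with 10 ug/mL donor/acceptor beads.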
JMJD2A Tudor inh: inhibitors of human JMJD2A Tudor domain; AID 504339; 4.4% of 390,000 active; Potency, µM (top dose mostly 114 µM), for inactives: at the highest dose activity change, negative = inhibition, hits mostly inhibitors; AlphaScreen JMJD2A-Tudor / H3K4me3 peptide binding; O75164; also: % is scaled to controls: 0 for no effect and ±100 for the full control effect; nearly all actives have a fitted effect of over 50% in size
Target sequence (O75164 whole entry, looked up, the tested form may be a part): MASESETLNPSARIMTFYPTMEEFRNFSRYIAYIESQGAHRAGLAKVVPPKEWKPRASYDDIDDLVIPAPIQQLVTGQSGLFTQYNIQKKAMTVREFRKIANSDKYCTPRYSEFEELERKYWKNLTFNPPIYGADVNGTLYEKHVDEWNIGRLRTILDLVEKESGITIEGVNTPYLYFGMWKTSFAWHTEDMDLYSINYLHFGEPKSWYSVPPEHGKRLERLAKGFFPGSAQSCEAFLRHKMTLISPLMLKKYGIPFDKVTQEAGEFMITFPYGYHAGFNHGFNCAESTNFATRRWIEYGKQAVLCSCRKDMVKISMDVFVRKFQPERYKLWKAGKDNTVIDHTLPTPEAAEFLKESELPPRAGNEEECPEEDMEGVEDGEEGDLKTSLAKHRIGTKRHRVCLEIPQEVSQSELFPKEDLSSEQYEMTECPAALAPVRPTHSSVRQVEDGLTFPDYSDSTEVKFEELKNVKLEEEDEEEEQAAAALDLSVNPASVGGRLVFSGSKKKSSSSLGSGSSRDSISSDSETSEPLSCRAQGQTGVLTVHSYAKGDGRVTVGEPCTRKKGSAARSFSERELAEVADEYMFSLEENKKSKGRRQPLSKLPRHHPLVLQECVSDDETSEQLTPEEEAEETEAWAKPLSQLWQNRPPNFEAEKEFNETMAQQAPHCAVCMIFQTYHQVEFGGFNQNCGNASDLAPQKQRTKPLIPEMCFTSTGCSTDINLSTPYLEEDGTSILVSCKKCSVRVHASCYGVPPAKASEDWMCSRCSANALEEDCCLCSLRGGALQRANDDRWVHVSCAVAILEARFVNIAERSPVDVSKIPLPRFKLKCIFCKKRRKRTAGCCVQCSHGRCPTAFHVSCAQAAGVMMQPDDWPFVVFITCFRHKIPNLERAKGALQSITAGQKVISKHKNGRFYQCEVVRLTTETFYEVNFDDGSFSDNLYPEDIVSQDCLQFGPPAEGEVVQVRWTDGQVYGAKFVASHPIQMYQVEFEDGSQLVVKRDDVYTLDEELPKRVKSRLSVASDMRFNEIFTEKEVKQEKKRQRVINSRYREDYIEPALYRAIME
Sfp inh: blocks B. subtilis Sfp PPTase activity | Q9F4F7 | AID 1490 | Potency, µM, for inactives: largest response in the series, negative = inhibition, usual class: inhibitors | 3.5% of 310,000 active | Biochemical Sfp PPTase activity, qHTS;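 also: the enzyme is Sfp with the accession as filed and its product quenches rhodamine fluorescence; 0% = enzyme reaction without inhibitor and -100% = no enzyme wells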
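Sfp 15 nM + cpd, 15 min RT; start w/ rhodamine-CoA 5 uM, BHQ-2-YbbR 12.5 uM (final); 50 mM Hepes pH 7.6, 10 mM MgCl2, 0.01% NP-40, 0.01% BSA; read 525/598 nm at 0 and 30 min.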
An asterisk follows results filed as active; ? = inconclusive; nt = no result shown; ! = a repeat was not active; [ ] = dose if it differs, or a comment. Calls follow the shape of the dose curve; as a rule, active = well fitted curve in the direction sought with a large enough effect; inconclusive = small, poorly fitted or top-dose-only effect, or another doubt; inactive = no such curve, though single readings can be large; an effect the other way counts as inactive or inconclusive. Potency is read from the fitted curve at half-maximal effect.

SMILES	BAZ2B inh	L3MBTL1 block	G9a inh	HP1b chromo inh	JMJD2A Tudor inh	Sfp inh
CCOC(=O)C1CCCN(S(=O)(=O)c2cc(-c3onc(C)c3C)ccc2OC)C1 (configuration not stated)	-11%	nt	4%[59 µM]	52%	1%	nt
COCCNc1ncnc2ccc(-c3ccccc3C(F)(F)F)cc12	nt	nt	3%[0.501 µM]	nt	nt	56µM*
CCOC(=O)c1c(C)oc2nc(C)nc(Nc3cc(C)ccc3OC)c12	12%[57.1 µM]	nt	-16%[59 µM]	33%	-1%	nt
Cc1ccc2cc(CN(C(=O)c3cccc(Cl)c3)c3ccccc3)c(=O)[nH]c2c1	-2%	nt	-3%[59 µM]	38%	-6%	nt
COc1ccc(NC2CCCN(C(=O)CCc3cccc(Cl)c3)C2)cc1 (configuration not stated)	35µM*	nt	?	?	?	-7%
N#Cc1c(NC(=O)C2CC2)sc2c1CCCCC2	-35%	-5%	89µM*	5%	-3%	?
CCOC(=O)C1CCCN(C(=O)Cn2cnc3c2c(=O)n(C)c(=O)n3C)C1 (configuration not stated)	3%	4%	-33%	36%	1%	9%
O=S(=O)(NCc1ccc2c(c1)OCO2)c1cccc(S(=O)(=O)N2CCOCC2)c1	-5%	-9%	40µM*	21%	-20%	5%
Cc1cccc(Oc2nc(-c3ccccn3)nc3ccccc23)c1	-24%	?	-1%	21%	-27%	71µM*
CCn1c2c(c(=N)c3c1CCC3)CCCC2	4%	-4%	8%	20%	-13%	4%
Cc1ccc(CSC2=NC(C)(C)Nc3ccccc32)c(C)c1	75%[57.1 µM]	nt	89%[59 µM]	224%	94%	nt
COc1ccccc1NC(=S)NCc1ccc2c(c1)cc(C)n2C	25µM*	-6%	?	?	50µM*	9%
CCS(=O)(=O)N1CCc2cc(C(=O)Nc3cc([N+](=O)[O-])ccc3C)ccc21	?	nt	?	4%	?	nt
CC(=O)NC(=O)NC1OC(=O)C(Cl)=C1Cl (configuration not stated)	3%	2%	40µM*	36%	2%[57.1 µM]	-20%
Cn1c(C(=O)NCc2ccccc2Cl)cc2sc(Cl)cc21	-33%	nt	5%[59 µM]	61%	-5%	nt
COc1ccc(-n2c(Cn3nnc4ccccc43)n[nH]c2=S)cc1	1%	4%	8.9µM*	34%	18µM*	-6%
N#CCN1C(=O)C2CCCN2c2ccc(S(=O)(=O)N3CCOCC3)cc21 (configuration not stated)	-27%	nt	20µM*	32%	-10%	?
CC(=O)C1=C(NC(=O)c2ccccc2F)C[C@@H]2[C@H]1C2(C)C	-10%	nt	56µM*	35%	-13%	-5%
O=C(O)CCCNC(=O)c1cccc(C(=O)NCCCC(=O)O)n1	?	9%	20µM*	-2%	?	-2%
CCn1ncc(NC(=S)Nc2ccc3c(c2)OCO3)c1C(N)=O	-32%	-1%	20µM*	-11%	-3%	56µM*
CCN(C(=O)CSc1nnnn1C)c1c(N)n(Cc2ccccc2)c(=O)[nH]c1=O	-7%	13%	0%	31%	-9%	9%
CCOC(=O)N1CCN(C(=O)C2CCN(C(=O)c3ccccc3C)CC2)CC1	nt	nt	nt	7.9µM*	7.1µM*	nt
Cn1cccc1C(=O)NCc1ccc(Cl)cc1	?	nt	45µM*	-26%	-35%	9%
Cc1cc(C)[n+](-c2ccc(C(C)C)cc2)c2[nH]c(=O)[nH]c(=O)c12	-1%	5%	?	37%	-11%	27%
OC(c1ccccc1)c1nc2ccccc2n1Cc1c(F)cccc1Cl (configuration not stated)	-33%	nt	-28%[59 µM]	44%	-26%	nt
SMILES	BAZ2B inh	L3MBTL1 block	G9a inh	HP1b chromo inh	JMJD2A Tudor inh	Sfp inh
O=C(CN1CCN(c2ncccn2)CC1)NCc1ccc2c(c1)OCO2	-18%	nt	8%	26%	-6%	5%
COc1ccc2nc(NC(=O)c3cc(=O)c4cc(C)cc(C)c4o3)sc2c1	-12%	nt	-32%[59 µM]	2%	-35%	nt
CN(C)c1ccc(NS(=O)(=O)c2cc3c4c(c2)CC(=O)N4CCC3)cc1	45µM*	nt	nt	?	?	-13%
CN1CCC2(CCN3CCc4c(oc5ccccc45)C3C2)N(C)C1=O (configuration not stated)	nt	nt	16µM*!	nt	nt	nt
Fc1cccc(F)c1-c1nc2c(s1)CCc1onc(-c3ccc(Br)cc3)c1-2	nt	nt	nt	-6%	-14%	nt
COc1cccc(CNC(=O)c2ccc(CSc3nc4ccncc4n3Cc3cccc(C)c3)cc2)c1	-11%	nt	-9%[59 µM]	24%	-27%	nt
CCCn1c(=S)[nH]c2ccccc2c1=O	-17%	-3%	-44%	11%	-5%	23%
CCc1ccc(C(=O)c2cn(Cc3ccc(F)cc3)c3cc(OC)c(OC)cc3c2=O)cc1	-28%	nt	-41%[59 µM]	13%	-21%	nt
CC(C)C(=O)NC(=S)Nc1sc2c(c1C(N)=O)CCCC2	-27%	-12%	4µM*	?	?	?
COc1ccc(CCNC(=O)C(=O)NCc2ccccn2)cc1	-25%	7%	50µM*	15%	-12%	18%
COc1cc(C2=NOC(C(=O)Nc3ccc4c(c3)OCO4)C2)cc(OC)c1OC (configuration not stated)	-35%	nt	25µM*	10%	-34%	-3%
C/C=C/c1ccc(OCC(O)CNCCc2ccc(OC)cc2)c(OC)c1 (configuration not stated)	56µM*	nt	7.9µM*	?	20µM*	79µM*
CN(C)c1ccc(CNC(=O)CCCN2C(=O)c3cccnc3Oc3ccc(Cl)cc32)cc1	?	nt	11µM*	8%	?	nt
Nc1c(C(=O)N/N=C/c2cccnc2)oc2nc(-c3ccccc3)cc(-c3ccco3)c12	-25%	0%	?	30%	-21%	-24%
CCOC(=O)N1CCN(c2cc(NCCC(=O)O)c3c4c(onc24)-c2ccccc2C3=O)CC1	28µM*	8.9µM*	?	-90%	56µM*	-24%
CCOc1cc(C(=S)N2CCOCC2)ccc1OC(=O)c1ccc(C)cc1	-32%	-15%	45µM*	-21%	?	-9%
Cc1cccc(Cn2c(COc3ccccc3)nc3ccccc32)c1	95%	nt	53%[59 µM]	79%	53%	nt
COCCCNC(=O)C[C@H]1C[C@H](C(=O)N2CCOCC2)[C@@]2(CCC3CCCC3)c3[nH]c4cc(-c5ccco5)ccc4c3CCN2C1=O	nt	-11%	nt	?	79µM*	nt
Brc1ccccc1OCCCCn1cnc2ccccc21	-23%	-1%	2%[12.7 µM]	26%	-7%	4%

Assay outcomes (PubChem BioAssay)
